Laboratory results taken from the antibiotic and cytotoxicity screens of Wong et al. (2023).
The campaign covered roughly 39,000 compounds. About 1,500 (3.8%) were called active. What follows is part of a selection rich in actives, with near analogues and random picks from the rest.

tested on: HSkMC (human skeletal muscle cells); test: cytotoxicity call (relative viability < 0.9); conditions: 10 µM

Q: How did the cytotoxicity call turn out when `C[C@H](CO)N1C[C@H](C)[C@H](CN(C)S(=O)(=O)c2ccc(Cl)cc2)OCCCC[C@H](C)Oc2ccc(NC(=O)c3ccncc3)cc2C1=O` was run?
A: The cytotoxicity call was “inactive”.

Q: How did the cytotoxicity call turn out when `C=CCC[C@@H](Cc1ccc(F)cc1)C(=O)O[C@@H](CNC(=O)[C@@H](CC=C)CC(=O)N[C@@H](CO)Cc1ccccc1)c1ccccc1` was run?
A: Its cytotoxicity call is “active”.

Q: For `C[C@H]1CCCCO[C@H](CN(C)Cc2ccc(Cl)c(Cl)c2)[C@@H](C)CN([C@@H](C)CO)C(=O)c2cc(NC(=O)c3ccccc3)ccc2O1`, which cytotoxicity call is on record?
A: Its cytotoxicity call is “active”.

Q: `O=C(/C=C/c1ccc(CNc2ccc([C@H]3O[C@@H](CSc4ccncc4)C[C@H](c4ccccc4)O3)cc2)cc1)NO` was tested. Which cytotoxicity call did it give?
A: Its cytotoxicity call is “active”.

Q: How did the cytotoxicity call turn out when `C[C@H](CO)N1C[C@H](C)[C@H](CN(C)C(=O)Nc2cccc3ccccc23)Oc2ncc(C#Cc3ccc(F)cc3)cc2C1=O` was run?
A: The cytotoxicity call was “inactive”.

Q: For `C[C@H]1CN([C@@H](C)CO)C(=O)c2cc(NC(=O)Cc3ccccc3)ccc2O[C@@H]1CN(C)C(=O)Nc1cccc2ccccc12`, which cytotoxicity call is on record?
A: The cytotoxicity call was “inactive”.

Q: Which cytotoxicity call does the source give for `C[C@H]1CN([C@@H](C)CO)C(=O)c2cc(NC(=O)Nc3ccc(F)cc3)ccc2O[C@H]1CN(C)C(=O)Nc1ccc(C(F)(F)F)cc1` here?
A: The cytotoxicity call was “inactive”.

Q: For `Cc1noc(C)c1NC(=O)Nc1cccc2c1O[C@@H](CN(C)C(=O)NC(C)C)[C@@H](C)CN([C@@H](C)CO)C2=O`, which cytotoxicity call is on record?
A: The cytotoxicity call was “inactive”.

Q: How did the cytotoxicity call turn out when `CCNC(=O)[C@@H]1CCCN1C(=O)[C@H](CCCNC(=N)N)NC(=O)[C@H](CC(C)C)NC(=O)[C@@H](CC(C)C)NC(=O)[C@H](Cc1ccc(O)cc1)NC(=O)[C@H](CO)NC(=O)[C@H](Cc1c[nH]c2ccccc12)NC(=O)[C@H](Cc1cnc[nH]1)NC(=O)[C@@H]1CCC(=O)N1` was run?
A: Its cytotoxicity call is “inactive”.

Q: How did the cytotoxicity call turn out when `CC(=O)Nc1ccc(S(=O)(=O)CCO)cc1` was run?
A: Its cytotoxicity call is “inactive”.

Q: How did the cytotoxicity call turn out when `CNC[C@H]1Oc2c(NS(=O)(=O)c3cn(C)cn3)cccc2C(=O)N([C@H](C)CO)C[C@H]1C` was run?
A: The cytotoxicity call was “inactive”.

Q: For `CNC(=O)CN1CCOC[C@]2(CCCN(C(C)=O)C2)C1`, which cytotoxicity call is on record?
A: Its cytotoxicity call is “inactive”.

Q: Which cytotoxicity call does the source give for `CC(C)CC#Cc1ccc2c(c1)O[C@H](CN(C)C(=O)c1ccncc1)[C@@H](C)CN([C@H](C)CO)S2(=O)=O` here?
A: Its cytotoxicity call is “inactive”.

Q: For `O=C(C1=C[C@H](c2coc3ccccc3c2=O)C[C@H](OCCCCO)O1)N1CCN(Cc2ccc3c(c2)OCO3)CC1`, which cytotoxicity call is on record?
A: Its cytotoxicity call is “inactive”.

Q: With `CCC(=O)Nc1ccc2c(c1)OC[C@@H](C)N(C(=O)CN1CCOCC1)C[C@H](C)[C@@H](OC)CN(C)C2=O` as the compound, how does the cytotoxicity call read?
A: The cytotoxicity call was “inactive”.

Q: With `CC1=C(/C=C/C(C)=C/C=C/C(C)=C\C(=O)O)C(C)(C)CCC1` as the compound, how does the cytotoxicity call read?
A: The cytotoxicity call was “inactive”.

Q: For `C[C@@H]1CCCCO[C@@H](CN(C)Cc2ccc(C(F)(F)F)cc2)[C@@H](C)CN([C@@H](C)CO)C(=O)c2cc(NC(=O)Nc3ccc4c(c3)OCO4)ccc2O1`, which cytotoxicity call is on record?
A: The cytotoxicity call was “inactive”.

Q: For `C[C@@H]1CCCCO[C@@H](CN(C)C(=O)Cc2ccccc2)[C@H](C)CN([C@@H](C)CO)C(=O)c2cc(NC(=O)CCC(F)(F)F)ccc2O1`, which cytotoxicity call is on record?
A: The cytotoxicity call was “inactive”.

Q: `CC(C)[C@H]1CC[C@@H](C)C[C@@H]1NC(=O)c1cccc2ccccc12` was tested. Which cytotoxicity call did it give?
A: Its cytotoxicity call is “inactive”.

Q: With `C[C@@H]1CCCCO[C@@H](CN(C)Cc2ccc(C(F)(F)F)cc2)[C@H](C)CN([C@H](C)CO)C(=O)c2cc(NC(=O)Cc3ccccc3)ccc2O1` as the compound, how does the cytotoxicity call read?
A: Its cytotoxicity call is “active”.

Q: Which cytotoxicity call does the source give for `CC(C)CC#Cc1ccc2c(c1)O[C@H](CN(C)S(=O)(=O)c1cccc(F)c1)[C@H](C)CN([C@@H](C)CO)S2(=O)=O` here?
A: Its cytotoxicity call is “inactive”.

Q: Which cytotoxicity call does the source give for `C[C@@H]1CCCCO[C@H](CN(C)C(=O)CCC(F)(F)F)[C@@H](C)CN([C@H](C)CO)C(=O)c2cc(NC(=O)Cc3ccccc3)ccc2O1` here?
A: Its cytotoxicity call is “inactive”.

Q: For `C[C@@H]1CCCCO[C@@H](CN(C)Cc2ccc(C(F)(F)F)cc2)[C@H](C)CN([C@@H](C)CO)C(=O)c2cc(N(C)C)ccc2O1`, which cytotoxicity call is on record?
A: Its cytotoxicity call is “inactive”.

Q: How did the cytotoxicity call turn out when `C=CCC[C@H](Cc1ccc(F)cc1)C(=O)OC[C@H](Cc1c[nH]c2ccccc12)NC(=O)[C@@H](CC=C)CC(=O)N(CCO)Cc1ccccc1` was run?
A: The cytotoxicity call was “active”.

Q: `CC(C)NC(=O)Nc1ccc2c(c1)CC(=O)N([C@H](C)CO)C[C@H](C)[C@@H](CN(C)S(=O)(=O)c1ccc(Cl)cc1)O2` was tested. Which cytotoxicity call did it give?
A: Its cytotoxicity call is “inactive”.

Q: Which cytotoxicity call does the source give for `O=C(C[C@@H]1CC[C@@H]2[C@H](COC[C@H](O)CN2S(=O)(=O)c2cccc(F)c2)O1)NCCCN1CCOCC1` here?
A: Its cytotoxicity call is “inactive”.

Q: With `C[C@@H]1CN([C@H](C)CO)C(=O)c2cc(NC(=O)Nc3cccc4ccccc34)ccc2O[C@@H]1CN(C)Cc1ccc(Oc2ccccc2)cc1` as the compound, how does the cytotoxicity call read?
A: The cytotoxicity call was “inactive”.

Q: For `COc1ccc(S(=O)(=O)Nc2ccc3c(c2)C(=O)N([C@H](C)CO)C[C@@H](C)[C@@H](CN(C)Cc2ccc(Cl)c(Cl)c2)O3)cc1`, which cytotoxicity call is on record?
A: The cytotoxicity call was “inactive”.

Q: `CC(C)NC(=O)N(C)C[C@@H]1Oc2ccc(NS(=O)(=O)c3ccc(F)cc3)cc2CC(=O)N([C@H](C)CO)C[C@@H]1C` was tested. Which cytotoxicity call did it give?
A: Its cytotoxicity call is “inactive”.

Q: For `Nc1ncnc2c1c(I)cn2[C@@H]1O[C@H](CO)[C@@H](O)[C@H]1O`, which cytotoxicity call is on record?
A: Its cytotoxicity call is “inactive”.

Q: `C[C@@H]1CN([C@H](C)CO)C(=O)c2cc(NC(=O)CCN3CCOCC3)ccc2O[C@H]1CN(C)Cc1ccncc1` was tested. Which cytotoxicity call did it give?
A: Its cytotoxicity call is “inactive”.

Q: How did the cytotoxicity call turn out when `C[C@H](CO)N1C[C@H](C)[C@H](CN(C)Cc2ccc(Cl)c(Cl)c2)Oc2c(NC(=O)Nc3ccc(C(F)(F)F)cc3)cccc2C1=O` was run?
A: Its cytotoxicity call is “inactive”.

Q: For `O=C(CCCCCNC(=O)OCc1ccc(CO[C@@H]2C[C@H](C3CCCCC3)C=C(C(=O)N3CCN(Cc4ccc5c(c4)OCO5)CC3)O2)cc1)NO`, which cytotoxicity call is on record?
A: Its cytotoxicity call is “inactive”.

Q: How did the cytotoxicity call turn out when `CC(C)NC(=O)Nc1cccc2c1O[C@@H](CN(C)Cc1ccc3c(c1)OCO3)[C@@H](C)CN([C@H](C)CO)C2=O` was run?
A: The cytotoxicity call was “inactive”.

Q: For `C[C@H](CO)N1C[C@H](C)[C@@H](CN(C)C(=O)CCN2CCCCC2)Oc2ncc(C#Cc3ccccn3)cc2C1=O`, which cytotoxicity call is on record?
A: The cytotoxicity call was “inactive”.

Q: How did the cytotoxicity call turn out when `COc1ccc(S(=O)(=O)N(C)C[C@H]2Oc3c(NC(=O)c4ccncc4)cccc3C(=O)N([C@@H](C)CO)C[C@H]2C)cc1` was run?
A: Its cytotoxicity call is “inactive”.

Q: How did the cytotoxicity call turn out when `C[C@H]1CN([C@@H](C)CO)C(=O)c2cc(NC(=O)Nc3ccccc3)ccc2O[C@H]1CN(C)C(=O)Nc1cccc2ccccc12` was run?
A: Its cytotoxicity call is “inactive”.

Q: With `C[C@@H]1CN([C@H](C)CO)C(=O)c2cc(NC(=O)Nc3cccc4ccccc34)ccc2O[C@@H]1CN(C)Cc1ccc2c(c1)OCO2` as the compound, how does the cytotoxicity call read?
A: Its cytotoxicity call is “inactive”.

Q: How did the cytotoxicity call turn out when `O=C(C[C@@H]1CC[C@@H]2[C@H](COC[C@@H](O)CN2S(=O)(=O)c2ccccc2)O1)N[C@H]1CCN(Cc2ccccc2)C1` was run?
A: The cytotoxicity call was “inactive”.

Q: How did the cytotoxicity call turn out when `C[C@@H]1CN([C@H](C)CO)C(=O)c2cc(NC(=O)Nc3ccc(F)cc3)ccc2O[C@H]1CN(C)Cc1ccc(C(F)(F)F)cc1` was run?
A: The cytotoxicity call was “active”.

Q: Which cytotoxicity call does the source give for `C[C@@H]1CN([C@@H](C)CO)C(=O)c2cc(NC(=O)NC3CCCCC3)ccc2O[C@H]1CN(C)Cc1ccc(Oc2ccccc2)cc1` here?
A: Its cytotoxicity call is “active”.

Q: For `C[C@@H]1CN([C@H](C)CO)C(=O)c2c(c3ccccc3n2C)-c2ccccc2CO[C@@H]1CN(C)Cc1ccc(-c2ccccc2)cc1`, which cytotoxicity call is on record?
A: Its cytotoxicity call is “inactive”.

Q: For `C[C@H](CO)N1C[C@H](C)[C@@H](CN(C)C(=O)CCCN(C)C)OCc2cn(nn2)CCCC1=O`, which cytotoxicity call is on record?
A: Its cytotoxicity call is “inactive”.

Q: For `COc1ccc([Si](C)(C)[C@@H]2[C@@H](CCO)O[C@]3(C(=O)N(Cc4ccccc4)c4ccc(N(C=O)c5ccccc5)cc43)[C@H]2C)cc1`, which cytotoxicity call is on record?
A: The cytotoxicity call was “inactive”.

Q: Which cytotoxicity call does the source give for `CO[C@H]1O[C@H](CO)[C@@H](OC(=O)Nc2ccccc2-c2ccccc2)[C@H](OC(=O)Nc2ccc3c(c2)OCO3)[C@H]1OC(=O)Nc1ccc2c(c1)OCO2` here?
A: The cytotoxicity call was “inactive”.

Q: Which cytotoxicity call does the source give for `C[C@H](NC(=O)[C@@H]1N[C@@H]2c3ccc(-c4ccc(C(=O)N(C)C)cc4)c(=O)n3C[C@@H]2[C@H]1CO)c1ccccc1` here?
A: The cytotoxicity call was “inactive”.

Q: For `COc1ccc2[nH]c3c(-c4cccc5ccccc45)nccc3c2c1`, which cytotoxicity call is on record?
A: Its cytotoxicity call is “active”.

Q: For `C[C@@H]1CN([C@@H](C)CO)C(=O)c2cccc(NS(=O)(=O)c3cn(C)cn3)c2O[C@H]1CN(C)S(=O)(=O)c1ccc(Cl)cc1`, which cytotoxicity call is on record?
A: The cytotoxicity call was “inactive”.

Q: With `Cc1cc(OCCCS(C)(=O)=O)cc(C)c1-c1cccc(COc2ccc3c(c2)OC[C@H]3CC(=O)O)c1` as the compound, how does the cytotoxicity call read?
A: Its cytotoxicity call is “active”.

Q: `C[C@@H]1CN([C@@H](C)CO)C(=O)c2cc(NC(=O)Nc3ccccc3)ccc2O[C@H]1CN(C)Cc1ccc(C(F)(F)F)cc1` was tested. Which cytotoxicity call did it give?
A: The cytotoxicity call was “active”.

Q: With `C[C@@H]1CN([C@H](C)CO)C(=O)c2cc(NC(=O)Nc3ccccc3)ccc2O[C@@H]1CN(C)Cc1ccc(-c2ccccc2)cc1` as the compound, how does the cytotoxicity call read?
A: The cytotoxicity call was “inactive”.

Q: Which cytotoxicity call does the source give for `Cc1ccc(S(=O)(=O)N(C)C[C@H]2Oc3c(NC(=O)C4CC4)cccc3C(=O)N([C@@H](C)CO)C[C@H]2C)cc1` here?
A: Its cytotoxicity call is “inactive”.

Q: For `CCCCC(=O)c1ccc(O)cc1`, which cytotoxicity call is on record?
A: Its cytotoxicity call is “inactive”.

Q: `C[C@@H]1CN([C@H](C)CO)C(=O)c2cccc(NS(=O)(=O)c3cn(C)cn3)c2O[C@H]1CN(C)C(=O)Nc1ccc2c(c1)OCO2` was tested. Which cytotoxicity call did it give?
A: Its cytotoxicity call is “inactive”.

Q: `Cc1c(-c2c(-c3ccc(F)o3)sc3ncnc(O[C@H](Cc4ccccc4OCc4ccnn4CC(F)(F)F)C(=O)O)c23)ccc(OCCN2CCN(C)CC2)c1Cl` was tested. Which cytotoxicity call did it give?
A: The cytotoxicity call was “active”.

Q: `O=C(C[C@H]1C[C@H]2c3cc(NS(=O)(=O)c4ccc(F)cc4)ccc3O[C@H]2[C@H](CO)O1)NCc1ccc(Oc2ccccc2)cc1` was tested. Which cytotoxicity call did it give?
A: The cytotoxicity call was “inactive”.

Q: Which cytotoxicity call does the source give for `CNS(=O)(=O)c1ccc(C)cc1` here?
A: Its cytotoxicity call is “inactive”.

Q: How did the cytotoxicity call turn out when `C[C@@H]1CN([C@H](C)CO)C(=O)c2cc(NC(=O)CCC(F)(F)F)ccc2O[C@@H](C)CCCCO[C@@H]1CN(C)Cc1ccc(Cl)c(Cl)c1` was run?
A: Its cytotoxicity call is “active”.

Q: Which cytotoxicity call does the source give for `C[C@@H]1CN([C@@H](C)CO)C(=O)Cc2cc(NC(=O)CCCN(C)C)ccc2O[C@H]1CN(C)S(=O)(=O)c1ccccc1` here?
A: Its cytotoxicity call is “inactive”.

Q: How did the cytotoxicity call turn out when `C[C@@H]1CCCCO[C@@H](CN(C)Cc2ccc3c(c2)OCO3)[C@H](C)CN([C@@H](C)CO)C(=O)c2cc(NC(=O)Nc3cccc4ccccc34)ccc2O1` was run?
A: The cytotoxicity call was “inactive”.

Q: Which cytotoxicity call does the source give for `C[C@@H]1CCCCO[C@@H](CN(C)CC2CCCCC2)[C@@H](C)CN([C@H](C)CO)C(=O)c2cc(NC(=O)NC3CCCCC3)ccc2O1` here?
A: The cytotoxicity call was “inactive”.
